High-throughput results from PubChem BioAssay.
A549 tox – Nrf2 qHTS screen for inhibitors: counterscreen for cytotoxicity. 0.16% of 390,000 active. A549 ARE-Fluc cells, CellTiter-Fluor viability, 18-24 h. Potency, µM (highest dose often 46 µM), actives largely listed as inhibitors
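A549 ARE_Fluc cells in 5% FBS OPTI-MEM were exposed to compounds in concentration-response for 18-24 h at 37 deg C. Viability was read by CellTiter-Fluor fluorescence (Ex 405/Em 525) after 30 min, before the luciferase read.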
miR-21 act – qHTS Assay for Modulators of miRNAs and/orActivators of miR-21; HeLa miR-21 FLuc reporter, luciferase, 48 h; Potency, µM (series often up to 38.3 µM), actives largely listed as activators; 340,000 tested, under 10 active; AID 2288, 2010;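 note: miR-21 action dims this reporter so a rising signal means less miR-21 action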
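Using DMEM plus 10% FBS, HeLa miR-21-FLuc cells are incubated with test compounds (final up to about 40uM) for 48 hours; firefly luciferase signal is then imaged following reagent-mediated lysis.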
Nrf2 inh – Nrf2 qHTS screen for inhibitors | Potency, µM (titrated, usually from 46 µM), most hits filed as inhibitors | AID 504444, 2011 | 2.1% of 360,000 active | A549 ARE-Fluc reporter, luciferase luminescence, 18-24 h; note: nearly all actives have a fitted effect of over 60% in size
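Quantitative HTS in A549 cells stably bearing an antioxidant response element-firefly luciferase construct. Inhibition of Nrf2-driven transcription was scored by luminescence after 18-24 h of compound exposure at 37 °C.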
TCR act – Activators of T cell receptors: qHTS campaign | primary human leukocytes, anti-CD3, IL-2 HTRF, 48 h | Potency, µM (top dose mostly 9.22 µM), usual class: activators | 330,000 tested, under 10 active | AID 504894, 2011
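1) Mix primary human leukocytes, a-CD3 beads and compound. 2) Incubate 48 hr. 3) Add HTRF IL-2 reagents (a-IL-2-K, a-IL-2-d2).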
Nrf2 activator – qHTS of Nrf2 Activators; 0.31% of 410,000 active; AREc32 ARE-luciferase reporter (MCF7-derived line), luminescence, 24 h; Potency, µM (series often up to 46.1 µM), hits mostly activators; AID 624171, 2012; note: nearly all actives have a fitted effect of over 65% in size
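ARE-driven firefly luciferase activity in AREc32 cells measured after a 24 hr compound exposure at 37 deg C, using Steady-Glo reagent and a 30 min room-temperature hold.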
ClpP mod – qHTS Assay for Activators of ClpP; purified B. subtilis ClpP, FRET peptide cleavage, 20 min; Potency, µM (highest dose often 57.5 µM); 1.9% of 340,000 active; AID 651965, 2013; active = well fitted falling curve with a large enough effect; inconclusive = small, poorly fitted or top-dose-only effect; inactive = no such curve, though single readings can be large or run the other way; note: the source files actives as falling curves though it sought activators and does not explain the sign; nearly all actives have a fitted effect of over 65% in size
Target sequence (P80244 whole entry, looked up): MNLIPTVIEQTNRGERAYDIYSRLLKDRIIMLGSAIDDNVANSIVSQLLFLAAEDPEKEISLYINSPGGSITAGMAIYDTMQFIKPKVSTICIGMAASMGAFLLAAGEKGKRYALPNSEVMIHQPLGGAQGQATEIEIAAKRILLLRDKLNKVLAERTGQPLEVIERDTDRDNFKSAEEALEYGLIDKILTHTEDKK
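ClpP 10 microg/mL final, pH 8 Tris/KCl buffer with BSA, glycerol, Tween-20; compound pinned in; FRET-FV substrate; RT 20 min; Ex320/Em430; ΔFRET vs ADEP 5.8 microM, DMSO, no enzyme.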
A number is an active result; . = inactive; ? = inconclusive; / = not tested or not shown; [ ] = remark or other dose. An excerpt weighted towards active compounds, which were near 3.7% of everything screened. Unless noted, calls come from the whole dose curve; as a rule, active = well fitted curve in the direction sought with a large enough effect; inconclusive = small, poorly fitted or top-dose-only effect, or another doubt; inactive = no such curve, though single readings can be large; an effect the other way counts as inactive or inconclusive.

SMILES | A549 tox | miR-21 act | Nrf2 inh | TCR act | Nrf2 activator | ClpP mod
Cc1ccc(S(=O)C(c2ccccc2)c2ccccc2)cc1 (configuration not stated) | . | / | . | . | . | .
N#Cc1c(N2CCCC2)nc(N)c2c(N)nc(N3CCCC3)cc12 | ? | . | ? | . | . | 7.9µM
Nc1ccc2nc(-c3ccccn3)[nH]c2c1 | . | . | / | . | . | 32µM
Nc1nnc(SCC(=O)NCCOc2ccccc2)s1 | . | . | . | . | . | 25µM
Cc1cc(NC(=O)c2ccccc2)c(Cl)cc1N | . | . | 8.2µM | . | . | /
COc1cccc(CNn2c(-c3cccc(C)c3)nc3ccccc3c2=O)c1 | . | . | . | . | . | .
N#Cc1nc(-c2ccc(OCc3ccc(Cl)cc3)cc2)oc1NCCCn1ccnc1 | . | . | . | . | . | 25µM
S=c1[nH]nc(-c2cc3ccccc3o2)n1Cc1ccccc1 | . | . | ? | . | . | 3.2µM
CCN1/C(=C/c2ccc3cc(C)ccc3[n+]2CC)Sc2cc(C)ccc21 | ? | . | 4.61µM | . | . | .
O=C1C=C(O)CC2(CCCCC2)C1 | / | / | / | / | . | .
CC(C)Oc1ccccc1C1CC(=O)Nc2cc3c(cc21)OCCO3 (configuration not stated) | ? | . | 8.2µM | . | . | .
O=C(NCc1ccco1)c1ccc(Cl)c(S(=O)(=O)N2CCc3ccccc32)c1 | . | . | 23µM | . | . | .
COc1ccccc1Oc1coc2c(CN(C)C)c(O)ccc2c1=O | . | . | . | . | . | 28µM
O=C(Nc1ccc(-c2nc3cc(Cl)ccc3c(=O)o2)cc1)c1ccco1 | . | . | . | . | . | .
COCCNC(=O)c1ccc(-n2c(-c3ccccc3)cc3c2CCCCC3)cc1 | . | . | ? | / | 16µM | .
CCOCCCNC(=O)c1ccc(-n2c(-c3ccccc3)cc3c2CCCCC3)cc1 | . | ? | 18µM | / | ? | .
COc1cc(NC(=O)C(CC(C)C)NS(=O)(=O)c2ccc3c(c2)CCN3C(C)=O)cc(OC)c1 (configuration not stated) | . | . | ? | / | . | .
CC(C1CC1)N(Cc1ccccc1)C(=S)Nc1ccccc1Cl (configuration not stated) | . | . | 29.1µM | . | . | .
O=C(Nc1ccc(Cl)c(Cl)c1)N1N=CCC1c1ccccc1 (configuration not stated) | ? | . | 16.4µM | . | . | /
COc1cccc(CNC(=O)CCNC(=O)c2ccccc2OC)c1 | . | . | . | . | . | .
Cc1ccc(S(=O)(=O)NCC2CCC(C(=O)NCc3ccc(F)cc3)CC2)cc1 (configuration not stated) | . | . | ? | / | . | .
COc1ccc(-c2onc(C)c2C)cc1S(=O)(=O)NCC1CCN(Cc2cc(C)ccc2C)CC1 | . | . | . | / | . | .
COc1ccccc1CN(C)C(=O)c1cccc(S(=O)(=O)N2CCCC2)c1 | . | / | . | . | . | .
COc1cc2c(C#N)c(N3CCN(c4ccccc4OC)CC3)nc(N)c2c(N)n1 | ? | . | 16µM | . | . | 32µM
Oc1ccc(CNc2ccccc2)c2cccnc12 | . | . | 5.17µM | . | . | .
SMILES | A549 tox | miR-21 act | Nrf2 inh | TCR act | Nrf2 activator | ClpP mod
CCc1ccc(OCC(=O)NNC(=S)NC(=O)C2CC2)c(Br)c1 | . | . | 6.51µM | . | . | .
COc1ccc(OC)c(-c2csc(NC(=O)c3ccc(F)cc3)n2)c1 | . | . | 18µM | . | . | .
COc1ccc(-n2nc(C(=O)N3CCCC(C)C3)c3c4ccccc4n(C)c3c2=O)cc1Cl (configuration not stated) | . | . | . | / | . | .
CCOC(=O)c1cnc2ccc(OC)cc2c1NCCc1ccc(OC)c(OC)c1 | ? | ? | 16µM | . | . | .
CCN(CC)Cc1c(O)ccc2c(=O)c(-c3ccc4c(c3)OCCO4)coc12 | . | . | . | . | . | 28µM
O=C(Nc1ccc(F)cc1Cl)n1ncc2cc(Cl)ccc21 | . | . | . | / | . | .
Cc1ccc(Cl)cc1N(C)C(=O)c1noc2c1CCCCC2 | . | . | . | / | . | .
NS(=O)(=O)c1ccc(CCNc2nc3c(-c4cccc(F)c4)nnn3c3ccc(Cl)cc23)cc1 | . | . | ? | / | . | .
CCCCc1nc(N)c(C#N)c(-c2ccco2)c1CCC | . | . | . | . | ? | ?
CN1CCN(CCCNC(=O)Cn2c(-c3cccs3)cc3ccccc32)CC1 | . | . | . | / | . | 11µM
CC(C)Nc1ncnc2ccc(Br)cc12 | . | . | 10µM | . | . | .
CSc1ccc(/C=C2\C=Cc3cc([N+](=O)[O-])ccc32)cc1 | / | / | / | / | / | .
CCOC(=O)Nc1ccc2c(CNC(C)c3ccccc3OC)cc(=O)oc2c1 (configuration not stated) | ? | . | 13µM | . | . | /
CCOC(=O)c1cc2sccc2n1CC(=O)N1CCCc2ccccc21 | ? | . | ? | . | . | .
O=CN1CCN(C(=O)Cc2ccc([N+](=O)[O-])cc2)CC1 | . | . | . | . | . | 25µM
COc1cnc(N(C)C)nc1Sc1ccc(Cl)cc1 | . | . | . | . | . | 32µM
O=C(N/N=C/c1cc([N+](=O)[O-])ccc1O)c1cccc2cc[nH]c12 | ? | . | 23µM | . | . | .
CC(C)=NNC(=O)CN1C(=O)NC2NC(=O)NC21 (configuration not stated) | . | . | . | . | . | 28µM
CCCCN(C)C(=O)CCCCn1c(=O)[nH]c2cc(OCC)c(OCC)cc2c1=O | . | . | . | . | . | 35µM
COc1ccccc1C(=O)N1CCN(c2nc3cc(C)c(C)cc3cc2C#N)CC1 | . | . | 23µM | . | . | ?
COc1ccc(OC)c(CNn2c(-c3cccc(C)c3)nc3ccccc3c2=O)c1 | . | . | 18.4µM | . | . | .
O=C(OCC(=O)N1CCOCC1)c1cc2ccccc2oc1=O | . | / | . | . | . | .
O=C(Nc1ccc(S(=O)(=O)N2CCc3ccccc32)cc1)c1ccco1 | .[1.84 µM] | . | 23µM | / | . | .
[O-][n+]1ccc(C(O)c2ccccc2)cc1 (configuration not stated) | . | . | ? | . | . | .
O=C(NCC(=O)N1CCN(Cc2ccccc2)CC1)c1ccc(Cl)cc1 | . | . | 29.1µM | . | . | .
